Test results taken from PubChem BioAssay.
A number with no mark means an inactive call. The rule behind the calls is not given here.

biological target: Pantothenate synthetase (Mycobacterium tuberculosis (strain ATCC 25618 / H37Rv)) (UniProt P9WIL5); experiment: Coupled enzyme confirmation of inhibitors against recombinant Mtb PanC (AID 375); settings: coupled enzyme assay; at 10 µM, hits give high values;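 note: 0% = full reaction with vehicle and 100% = no enzyme background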
Sequence (P9WIL5 whole entry, looked up): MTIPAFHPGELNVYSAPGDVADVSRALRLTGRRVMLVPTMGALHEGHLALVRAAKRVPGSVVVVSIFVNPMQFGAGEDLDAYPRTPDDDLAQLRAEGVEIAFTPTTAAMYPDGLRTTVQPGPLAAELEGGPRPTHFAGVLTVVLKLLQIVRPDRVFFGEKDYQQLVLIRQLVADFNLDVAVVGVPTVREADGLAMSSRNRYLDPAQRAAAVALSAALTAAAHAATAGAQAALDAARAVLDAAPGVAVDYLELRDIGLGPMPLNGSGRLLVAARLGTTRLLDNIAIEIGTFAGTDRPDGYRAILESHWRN

Compound	inhibition
COc1ccccc1NC(=O)CC(NCc1ccccc1)C(=O)O (configuration not stated)	5%
Nc1ncnc2c1ncn2[C@@H]1O[C@H](CO)[C@@H](O)[C@H]1O	0%
O=S(=O)(Cc1ccc(Cl)cc1)Nc1ccc2c(c1)OCO2	7%
CC1CCC(NC(=O)C2(C)CCC(=O)N2Cc2cccnc2)CC1 (configuration not stated)	0%
COc1ccc(N2CCN(C(c3cccc(OC)c3OC)c3nnnn3C3CCCC3)CC2)cc1 (configuration not stated)	0%
CCCn1c(SCC(=O)Nc2nnc(-c3ccccc3)s2)nnc1-c1ccccn1	0%
CC(=O)c1ccc(OCC(O)CN2CCN(CCO)CC2)cc1 (configuration not stated)	4%
CC(C)N(C(=O)CSc1nnc(NC(=O)C2CCC2)s1)C(C)C	0%
Cc1ccc(S(=O)(=O)C2(C(=O)NC3CCCC3)CC2)cc1	9%
c1coc(CN(Cc2cccs2)Cc2nnnn2C2CCCCC2)c1	0%
Cc1cc2c(cc(C(=O)NCc3cccnc3)n2Cc2ccc(Cl)cc2)o1	4%
O=C(CCCC(=O)N(CC(=O)NC1CCCCC1)Cc1ccc2c(c1)OCO2)Nc1ccccn1	2%
O=C(CN1C(=O)NC2(CCCCC2)C1=O)Nc1ccc(S(=O)(=O)N2CCOCC2)cc1	5%
O=C(Nc1ccncc1)c1cccc(F)c1	6%
Cc1onc(-c2ccccc2)c1C(=O)N1CCOCC1	9%
Fc1ccc(NCc2nnc(SCc3nnc(-c4ccccc4)o3)n2CC2CCCO2)cc1 (configuration not stated)	0%
C[N+]1=C2CCCCCN2C(O)(c2ccccc2)C1 (configuration not stated)	7%
